Compounds with a hit are over-represented: about 7.8% of the library has one in this group of screens.
VACV mCherry inh: inhibitors of vaccinia virus infection (mCherry reporter signal). AID 720579. actives 0.63% (n = 310,000). Potency, µM (doses to about 36.5 µM), for the others: at the top dose activity change, negative = inhibition, hits mostly inhibitors. Vaccinia virus mCherry reporter infection, fluorescence; calls by dose curve; tested in A549 cells; further: potency means the concentration at half of the fitted maximal effect; nearly all actives have a fitted effect of over 35% in size
HCMV antiviral: inhibitors of human cytomegalovirus. HFF cells, HCMV-luciferase reporter, 72 h; hits give low values. activity change, negative = inhibition, % at 57.5 µM. actives 4.5% (n = 410,000). AID 1259415; in the data active means activity change below about -60%; inconclusive means no clear call, values can overlap the other calls; inactive means above about -39%
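Steps: HFFs plated, 16 h 37C; compounds added; HCMV-luciferase added to MOI 1 PFU/cell; 72 h 37C; OneGlo reagent, 5 min room temperature; luminescence read, normalized to controls.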
VACV Venus inh: vaccinia inhibition (Venus reporter); Vaccinia virus Venus reporter expression, fluorescence; Potency, µM (doses to about 36.5 µM), for inactives: at the top dose activity change, negative = inhibition, actives largely listed as inhibitors; actives 0.46% (n = 330,000); calls by dose curve; tested in A549 cells; further: potency means the concentration at half of the fitted maximal effect; nearly all actives have a fitted effect of over 30% in size
Marburg entry inh: Marburg virus entry inhibition | Marburg virus pseudotyped entry inhibition, cell reporter | Potency, µM (series often up to 37.8 µM), inactives show top-dose activity change, negative = inhibition, actives largely listed as inhibitors | actives 1.8% (n = 300,000); calls by dose curve; tested in HEK293 cells; further: potency means the concentration at half of the fitted maximal effect
Lassa entry inh: inhibitors of Lassa virus binding or cell entry | Potency, µM (doses to about 37.9 µM), without a hit: at the highest dose activity change, negative = inhibition, actives largely listed as inhibitors | Lassa virus pseudotype entry inhibition, cell reporter | actives 1.2% (n = 300,000); calls by dose curve; tested in HEK293 cells; further: potency means the concentration at half of the fitted maximal effect; nearly all actives have a fitted effect of over 50% in size
HCV inh: HCV inhibition | Huh7.5.1 HCVcc-Cre infection, luciferase reporter, 44 h | Potency, µM (titrated, usually from 41.8 µM), without a hit: at the highest dose activity change, negative = inhibition, actives largely listed as inhibitors | actives 3.4% (n = 340,000) | AID 651820; active means well fitted inhibition curve with a large enough effect; inconclusive means small, poorly fitted or top-dose-only effect, or another doubt; inactive means no such curve, though single readings can be large or run the other way; further: potency means the concentration at half of the fitted maximal effect
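Whole-lifecycle infectious HCVcc-Cre system; cells 1,000/well, compound then virus (~0.5 moi) added 4 h after plating, 44 h culture. Luciferase read 15 sec following 15 min substrate incubation, room temp.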
* marks the source's active call; other numbers are inactive results; i = inactive; ? = inconclusive; . = no result shown; [ ] = another dose, or the depositor's remark. On the % scale 0 is the no-effect control and ±100 the full control effect.

SMILES	VACV mCherry inh	HCMV antiviral	VACV Venus inh	Marburg entry inh	Lassa entry inh	HCV inh
COc1ccc(-c2nc(N=Nc3ccc(O)cc3)n[nH]2)cc1	-29%	17	-13%	3%	-2%	-3%
COc1cccc(N(CC(=O)NC2CCCC2)C(=O)CCC(=O)Nc2cc(C)on2)c1	i	8	-5%	-16%[46.1 µM]	-12%	9%
CCSc1nnc2c(n1)OC(c1ccc(OC)cc1OC)N(C(C)=O)c1ccccc1-2 (centres undefined)	-7%	-63*	9%	-7%[46.1 µM]	-27%[46.1 µM]	.
O=C(Nc1ccccn1)c1c(O)c2cccc3c2n(c1=O)CCC3	.	154	-14%	?	?	7%
O=C(Nc1ccc(S(=O)(=O)N2CCCCC2)cc1)c1ccc(CN2CCc3ccccc3C2)cc1	.	-74*	?	?	?	35µM*
COc1cccc(-c2nc3cc(SC)ccc3cc2CN(C(=O)c2csc(C)n2)C2CC2)c1	-7%	.	12%	.	.	.
O=C(CCNC(=O)C1CCN(S(=O)(=O)c2ccccc2)CC1)NCc1ccc(Cl)cc1Cl	.	-75*	.	.	.	8%
CCOC(=O)C(CC)/C(C)=N\NC(=O)c1ccccc1O (centres undefined)	?	-90*	?	?	-19%	11%
O=C(NCCN1CCOCC1)c1cnn(-c2nccc(-c3ccccc3C(F)(F)F)n2)c1C1CC1	-8%	.	-8%	.	.	.
COc1cccc(N2CCN(S(=O)(=O)c3cc(-c4cc(C)no4)ccc3C)CC2)c1	-21%	5	-13%	.	14%[46.1 µM]	.
CCCCc1nn2c(=O)cc(COC(=O)c3ccco3)nc2s1	2%	3	-3%	.	6%[46.1 µM]	.
CC(C)c1ccc(NC(=O)c2ccc(F)c(S(=O)(=O)N3CCN(c4ccccc4F)CC3)c2)cc1	-2%	-37	-28%	.	20%[46.1 µM]	.
CC(C)(C)c1cc(C(=O)N/N=C/c2ccc(F)cc2)n(-c2ccccc2)n1	-11%	-74*	-23%	?	-22%	?
C=CCn1c(O)c(N=NC(=O)OCC)c2ccccc21	-28%	-64*	-12%	3%	3%	-4%
Cc1nc(-n2nc(C)c(Cc3ccccc3Cl)c2C)sc1C(=O)Nc1ccccc1F	i	-17	-7%	13%[46.1 µM]	-16%[46.1 µM]	.
CCOC(=O)/C(=C/c1ccc(OC(F)F)cc1)C1=Nn2c(nnc2-c2ccc(Cl)cc2)SC1	?	-98*	11µM*	?	?	?
CCCOc1ccc(CCCN=C(N)N)cc1Cl	-30%	-74*	?	?	0%	8.9µM*
CCc1ccc(C2CC(=O)N3CN(c4ccccc4)CSC3=C2C#N)cc1 (centres undefined)	?	26	-13%	.	.	1%
O=C(O)c1cc(N/N=C/c2ccc3c(c2)OCO3)ccc1Cl	-17%	98	-8%	2.5µM*	?	5%
COc1ccc(C=NNC(=S)Nc2ccc(F)cc2)cc1OC	-14%	-61*	-19%	?	?	-6%
CSc1nc(N)nc2c1ncn2CC(=O)NCC(c1ccccc1)c1ccccc1	-23%	-19	-1%	.	.	?
CC(=O)N(C)c1ccc(NC(=S)Nc2cccc3ccccc23)cc1	i	-71*	-3%	?	-1%	-3%
Cc1ccc2c(c1)c(=O)c(C(=O)c1ccc3c(c1)OCO3)cn2Cc1ccc(Cl)cc1	-13%	-25	-13%	?	-17%[46.1 µM]	.
NC(=S)N/N=C1\CCSc2ccc(Cl)cc21	?	-99*	?	-19%[46.1 µM]	-1%	?
Cc1cccc(-n2c(/C=C/c3cccc4ccccc34)nc3ccccc3c2=O)c1	-25%	?	-26%	.	16%[46.1 µM]	.
CCOC(=O)N1CCC(n2c(SCC(=O)N3CCC(C)CC3)nc3ccccc3c2=O)CC1	.	?	.	-65%	?	13µM*
CC(C)[C@@H](CO[Si](C)(C)C(C)(C)C)N1CC=CS1(=O)=O	.	.	.	.	8%[46.1 µM]	.

Screening data deposited in PubChem by National Center for Advancing Translational Sciences (NCATS).
